According to PubChem BioAssay (NCI):
This is part of a sample that, as a whole, favours compounds with a hit. Of some 79,000 tested, about 15% had one in any assay. Active and inactive are the calls of the source. Rule as the data show it: active = growth inhibition above about 70%; inactive = the rest.

Key:
[1] = NCI Yeast Anticancer Drug Screen. Data for the rad50 strain (AID 155);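 also: 0% = growth of vehicle-only cultures of the same strain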; conditions: S. cerevisiae rad50 strain growth inhibition; at 50.0 µM; hits give high values
Summary of the method: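 DNA repair mutant yeast, compound exposure, growth read-out; inhibition is taken relative to vehicle.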

[2] = NCI Yeast Anticancer Drug Screen. Data for the mec2-1 strain (AID 157); conditions: S. cerevisiae mec2-1 strain, at 50.0 µM, hits give high values
Summary of the method: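 Mutant yeast (mec2-1) grown with compound; growth inhibition relative to vehicle control reported.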

[3] = NCI Yeast Anticancer Drug Screen. Data for the sgs1 mgt1 strain (AID 161);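 also: 0% = growth of cultures given vehicle only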; conditions: S. cerevisiae sgs1 mgt1 strain, at 50.0 µM, hits give high values
Summary of the method: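 Growth of a repair-deficient yeast mutant was monitored after compound treatment and expressed as inhibition relative to vehicle-treated cultures.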

[4] = NCI Yeast Anticancer Drug Screen. Data for the cln2 rad14 strain (AID 165);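 also: 0% = growth equal to vehicle treated cultures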; conditions: S. cerevisiae cln2 rad14 strain, at 50.0 µM, hits give high values
Summary of the method: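 Readout is yeast growth inhibition versus vehicle-treated controls, using a strain with cln2 and rad14 alterations exposed to compound.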

[5] = NCI Yeast Anticancer Drug Screen. Data for the bub3 strain (AID 167); conditions: S. cerevisiae bub3 mutant strain, at 50.0 µM, hits give high values
Summary of the method: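 In this screen, a yeast mutant lacking normal mitotic checkpoint function is challenged with compound. Relative growth versus vehicle gives the inhibition value.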

[6] = NCI Yeast Anticancer Drug Screen. Data for the mlh1 rad18 strain (AID 175); conditions: S. cerevisiae mlh1 rad18 strain growth inhibition; at 50.0 µM; hits give high values
Summary of the method: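 Genetically defined yeast (DNA repair-deficient) exposed to compounds; growth inhibition determined relative to vehicle.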

Measured: growth inhibition

CCOc1cc(CCNC)c2c(ccc3ccc(OC)c(O)c32)c1OC
inactive: [1] 27.2% | [2] -0.4% | [3] 4.75% | [4] 26.9% | [5] -7.2% | [6] -36.8%

CCOC(CCCN1CCC2(CC1)C(=O)N(C)CN2c1ccccc1)(OCC)c1ccc(F)cc1
inactive: [1] 8.45% | [2] 20.8% | [3] 16.4% | [4] 2.3% | [5] 30.2% | [6] 25.2%

COc1ccc2c(c1OC)C(=O)O[C@@H]2[C@H]1c2cc3c(cc2CCN1C)OCO3
inactive: [1] -8.75% | [2] -4.8% | [3] 0.95% | [4] 6.75% | [5] 4.8% | [6] -43.5%

c1ccc(N2CCN(c3ccccc3)CC2)cc1
inactive: [1] -31.7% | [2] -8.35% | [3] -1.15% | [4] -57.5% | [5] 37.8% | [6] 13.8%

c1ccc(CCN2CCCCC2)cc1
inactive: [1] 23.2% | [2] -4.6% | [3] 10.4% | [4] -2.45% | [5] -14.5% | [6] 33.9%

CNC1=C(C)C(=O)C2=C(C1=O)C(COC(N)=O)C1(OC)C3NC3CN21 (configuration not stated)
active: [6] 83.8%
inactive: [1] 58.8% | [2] 53% | [3] 52% | [4] 60.6% | [5] 31.4%

O=S(=O)(F)c1cc(Cl)c(O)c(S(=O)(=O)F)c1
inactive: [1] 10.1% | [2] 6.25% | [3] 5.8% | [4] 3.65% | [5] -2.75% | [6] 10.1%

CC1(C)CN=C(NN=C(/C=C/c2ccc(C(F)(F)F)cc2)/C=C/c2ccc(C(F)(F)F)cc2)NC1
inactive: [1] 21.6% | [2] 10.4% | [3] 15.3% | [4] 20.2% | [5] 32.2% | [6] 46.8%

CCC[CH2][Sn]([Br])([c]1ccccc1)[c]1ccccc1
active: [1] 99% | [2] 99% | [3] 99.4% | [4] 99.1% | [5] 99% | [6] 98.9%

Cc1ncc(C)[n+]2c(C)csc12
inactive: [1] 5% | [2] -7.95% | [3] -5.05% | [4] -0.4% | [5] -0.9% | [6] -23.4%

Cc1ccc(S(N)(=O)=O)cc1
inactive: [1] 22% | [2] -5.05% | [3] 5.8% | [4] -8.25% | [5] 12.8% | [6] 18.8%

CCOP(=O)(OCC)C(C#N)Cc1ccccc1OC (configuration not stated)
inactive: [1] 20.6% | [2] 4.15% | [3] 0.2% | [4] -18.1% | [5] 3.3% | [6] 12.7%

CCN(CC)CC#N
inactive: [1] 3.8% | [2] -2.75% | [3] -6.4% | [4] -0.25% | [5] 3.45% | [6] -0.7%

CN1C2CCC1[C@@H](COC(=O)c1ccccc1)[C@@H](O)C2 (some centres not stated)
inactive: [1] -9.15% | [2] -14.6% | [3] -15.6% | [4] -27.4% | [5] -3.55% | [6] -61%

CC(=O)O[C@H]1CC[C@]2(C)[C@H]3CC[C@]4(C)[C@@H](OC(C)=O)CC[C@H]4[C@@H]3[C@H](C=O)[C@]2(O)C1
inactive: [1] 7.9% | [2] 4.35% | [3] -8.6% | [4] 4.25% | [5] -0.75% | [6] 8.7%

CCC1(O)C(=O)OCc2c1cc1n(c2=O)Cc2cc3cc(N)ccc3nc2-1 (configuration not stated)
inactive: [4] 56.8% | [5] 56.1%
active: [1] 85% | [2] 88.5% | [3] 77.5% | [6] 72.2%

O=C(CP(=O)(O)O)c1cccs1
inactive: [1] -10.6% | [2] -10.3% | [3] -28% | [4] -10.8% | [5] -17.8% | [6] -18.9%

O=C(N/N=C/c1ccc(N(CCCl)CCCl)cc1)c1ccc(N(CCCl)CCCl)cc1
inactive: [1] 30.6% | [2] 4.65% | [3] 26.6% | [4] 37.8% | [5] 4.55% | [6] 7.9%

CN1CN(c2ccccc2)C2(CCN(CCc3cc4ccccc4o3)CC2)C1=O
inactive: [1] -30.9% | [2] -10.1% | [3] -12.8% | [4] -28.9% | [5] 3.4% | [6] -22.2%

Cc1cc(-n2c(/C=C/c3ccc(Cl)cc3)nc3cc(Cl)ccc3c2=O)on1
inactive: [1] -27.2% | [2] -34.3% | [3] -12.8% | [4] -0.1% | [5] -9.75% | [6] -10.8%

C=CCSc1nc2ccccc2c(=O)n1-c1cc(OC)c(Cl)cc1OC
inactive: [1] 9% | [2] -20.9% | [3] 15.1% | [4] 8.45% | [5] 42.5% | [6] -9.25%

C[C@]12CC[C@H]3[C@@H](CCC4=C(Br)C(=O)CC[C@@H]43)[C@@H]1CC[C@@H]2O
inactive: [1] 9.5% | [2] 2.3% | [3] 10.6% | [4] -19.6% | [5] 2.5% | [6] 19.1%

CCCCOP(=S)(N1CCCCC1)N1CCCCC1
inactive: [1] -8.15% | [2] 3.5% | [3] 5.75% | [4] 8.3% | [5] 2.6% | [6] 0.95%

NC(=O)Oc1cc(OC(N)=O)cc(N(CCCl)CCCl)c1
inactive: [1] 32.8% | [2] 34% | [3] 36.6% | [4] 12% | [5] 40% | [6] 40%

CC(CN1NC12CCCC2)N1NC12CCCC2 (configuration not stated)
inactive: [1] 0.95% | [2] -1.85% | [3] 29.2% | [4] 24.4% | [5] 15.6% | [6] -35.5%

O=C1C(Br)=CC2(C=C1Br)CCN=c1c(O)c3c(c(O)c12)=NC=N3
inactive: [1] 27.3% | [2] 15.7% | [3] 20.5% | [4] 19.1% | [5] 12.7% | [6] -9.4%

O=P1(N(CCCl)CCCl)Oc2ccc(Cl)cc2Sc2c(ccc(Cl)c2Cl)O1 (configuration not stated)
inactive: [1] 43.5% | [2] 7.9% | [3] 40.5% | [4] 40.5% | [5] 35.4% | [6] 46.7%

O=[Se](=O)(O)O
inactive: [1] -45% | [2] -20.2% | [3] -8.4% | [4] -74.7% | [5] -12.6% | [6] -14.5%

CCCC[C@@H]1CCN2C[C@@H](O)[C@@H](O)[C@@H]2[C@H]1O
inactive: [1] -2.4% | [2] 5.65% | [3] -9.45% | [4] 11.7% | [5] 12.2% | [6] -12.9%

C=CCNC(=O)C(Br)C(C)C (configuration not stated)
inactive: [1] -9.8% | [2] -40.8% | [3] -10.6% | [4] 22.9% | [5] -26.9% | [6] -8.2%

CCN(CC)CCN(CC)CC.CCN(CC)CCN(CC)CC.[Cu+2].[Cu+2].[O-][Cl+3]([O-])([O-])[O-].[OH3+].[OH3+]
inactive: [1] -2.85% | [2] 1.85% | [3] -0.35% | [4] 16.1% | [5] 12.6% | [6] 15.7%

ClC1=C(Cl)C2(Cl)C3C4CC(C5OC45)C3C1(Cl)C2(Cl)Cl (configuration not stated)
inactive: [1] 27.4% | [2] -16.6% | [3] 1.25% | [4] 15.5% | [5] 9.75% | [6] -6.8%
